Reference: PubChem BioAssay AID1159580 (chemical genetic matrix, 2015)
Hit rate of the full screen: of about 5,500 compounds, about 2,000 (36%) were called active. Another 18% or so got no clear call; they are omitted. Cut-off read from the data, not from the text of the source: active = normalized growth mostly below about 0.91 (no sharp cut-off); inconclusive = no clear call, values can overlap the other calls; inactive = mostly above about 0.92. This is one part of the list.

Test: chemical genetic growth profiling, strain panel (AID 1159580);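 note: tested at 20 µM; growth read once vehicle control cultures reached saturation at 30 °C; 1 = growth at the plate median or of vehicle wells; lower values mean less growth of the strain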
Conditions: S. cerevisiae deletion strains, growth OD

Measured: normalized growth

Cc1ccc(S(=O)(=O)NC(=O)Nc2ccc(Sc3ccccc3)nc2Sc2ccccc2)cc1
inactive: locus YAR019C, strain CDC15, stronger effect = lower value 0.984 | locus YBL105C, strain PKC1, stronger effect = lower value 0.967 | locus YBR135W, strain CKS1, stronger effect = lower value 0.968 | locus YBR136W, strain MEC1, stronger effect = lower value 0.972 | locus YBR160W, strain CDC28, stronger effect = lower value 0.969 | locus YDL017W, strain CDC7, stronger effect = lower value 0.974 | locus YDL028C, strain MPS1, stronger effect = lower value 0.974 | locus YDL101C, strain DUN1, stronger effect = lower value 0.983 | locus YDL108W, strain KIN28, stronger effect = lower value 0.966 | locus YDL132W, strain cdc53, stronger effect = lower value 0.956 | locus YDL214C, strain PRR2, stronger effect = lower value 0.927 | locus YDR052C, strain DBF4, stronger effect = lower value 0.978 | locus YDR054C, strain cdc34, stronger effect = lower value 0.969 | locus YDR226W, strain ADK1, stronger effect = lower value 0.977 | locus YDR477W, strain SNF1, stronger effect = lower value 0.936 | locus YER123W, strain YCK3, stronger effect = lower value 0.976 | locus YER133W, strain GLC7, stronger effect = lower value 0.961 | locus YFL009W, strain cdc4, stronger effect = lower value 0.957 | locus YFL029C, strain CAK1, stronger effect = lower value 0.979 | locus YFR003C, strain YPI1, stronger effect = lower value 0.969 | locus YFR019W, strain FAB1, stronger effect = lower value 0.993 | locus YFR028C, strain CDC14, stronger effect = lower value 0.974 | locus YGR040W, strain KSS1, stronger effect = lower value 0.942 | locus YGR052W, strain FMP48, stronger effect = lower value 0.982 | locus YGR092W, strain DBF2, stronger effect = lower value 0.913 | locus YHR079C, strain IRE1, stronger effect = lower value 0.948 | locus YHR082C, strain KSP1, stronger effect = lower value 1.03 | locus YHR205W, strain SCH9, stronger effect = lower value 0.946 | locus YIL147C, strain SLN1, stronger effect = lower value 0.977 | locus YJL095W, strain BCK1, stronger effect = lower value 0.933 | locus YJL128C, strain PBS2, stronger effect = lower value 0.967 | locus YJL157C, strain FAR1, stronger effect = lower value 0.97 | locus YJR016C, strain ILV3, stronger effect = lower value 0.98 | locus YJR066W, strain TOR1 (second series), stronger effect = lower value 0.967 | locus YJR066W, strain TOR1, stronger effect = lower value 0.95 | locus YKL048C, strain ELM1, stronger effect = lower value 0.97 | locus YKL067W, strain YNK1, stronger effect = lower value 0.914 | locus YKL101W, strain HSL1, stronger effect = lower value 0.957 | locus YKL193C, strain SDS22, stronger effect = lower value 0.972 | locus YKL203C, strain TOR2, stronger effect = lower value 1.04 | locus YLR113W, strain HOG1, stronger effect = lower value 0.885 | locus YLR133W, strain CKI1, stronger effect = lower value 0.954 | locus YLR403W, strain SFP1, stronger effect = lower value 0.999 | locus YML070W, strain DAK1, stronger effect = lower value 0.972 | locus YMR001C, strain CDC5, stronger effect = lower value 0.971 | locus YMR205C, strain PFK2 (second series), stronger effect = lower value 0.944 | locus YMR277W, strain FCP1, stronger effect = lower value 0.965 | locus YNL006W, strain LST8, stronger effect = lower value 0.968 | locus YNL020C, strain ARK1, stronger effect = lower value 0.949 | locus YNL161W, strain CBK1, stronger effect = lower value 0.973 | locus YNL183C, strain NPR1, stronger effect = lower value 0.969 | locus YNL207W, strain RIO2, stronger effect = lower value 0.966 | locus YNL222W, strain SSU72, stronger effect = lower value 0.948 | locus YNL307C, strain MCK1 (second series), stronger effect = lower value 0.945 | locus YOL078W, strain AVO1, stronger effect = lower value 0.966 | locus YOL136C, strain PFK27, stronger effect = lower value 0.972 | locus YOR061W, strain CKA2, stronger effect = lower value 0.938 | locus YOR119C, strain RIO1, stronger effect = lower value 0.98 | locus YOR231W, strain MKK1, stronger effect = lower value 0.976 | locus YOR329C, strain SCD5, stronger effect = lower value 0.977 | locus YPL031C, strain PHO85, stronger effect = lower value 0.94 | locus YPL153C, strain RAD53, stronger effect = lower value 0.946 | locus YPL204W, strain HRR25, stronger effect = lower value 0.934 | locus YPL209C, strain IPL1, stronger effect = lower value 0.976 | locus YPL256C, strain CLN2, stronger effect = lower value 0.955 | locus YPR025C, strain CCL1, stronger effect = lower value 0.97 | locus YPR106W, strain ISR1, stronger effect = lower value 0.979 | locus YPR111W, strain DBF20, stronger effect = lower value 0.954 | strain NNK1, stronger effect = lower value 0.974 | strain TSCII, stronger effect = lower value 0.963
active: locus YHR030C, strain SLT2, stronger effect = lower value 0.745
